The record followed here is PubChem BioAssay (NCATS).

Inconclusive results are not listed. Active and inactive are the calls of the source. Unless noted, calls come from the whole dose curve; as a rule, active = well fitted curve in the direction sought with a large enough effect; inconclusive = small, poorly fitted or top-dose-only effect, or another doubt; inactive = no such curve, though single readings can be large; an effect the other way counts as inactive or inconclusive.

A short description of assay [1]: qHTS for Inhibitors of Cell Surface uPA Generation: Validation Assay (AID 493164).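 Note: RAW 264.7 macrophage cells exposed to compound for 18 h.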 The method in brief:
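RAW 264.7, 4000 cells/well, o/n plating; cpd 7-pt 1:5 dilution 2.45 nM–38.3 uM final; 18 h, 37 C/5% CO2; ATP-Lite, 5 s luminescence exposure.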
A general note: Quantitative high-throughput screening tests each substance at several concentrations.

For assay [2], the target named is Phosphoglycerate kinase, glycosomal (Trypanosoma brucei brucei) (UniProt P07378). The experiment in a line: qHTS Validation Assay to Find Inhibitors of Phosphoglycerate Kinase (AID 504547). The method, boiled down:
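Inhibition of the enzyme is judged by a Kinase-Glo Plus luminescent signal following a one-hour incubation at room temperature. Because 1,3-BPG is unstable, it is made in situ by GAPDH at 100nM final; no-PGK wells define the baseline.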

For assay [3], the target named is phosphoglycerate mutase (Leishmania major) (UniProt Q4Q090). The experiment in a line: qHTS Validation Assay to Find Inhibitors of Phosphoglycerate Mutase (AID 504548). Note: series mostly up to about 58 µM. As to conditions: Potency: inhibition qHTS. The method, boiled down: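 Lm PGAM 1.25nM final; 100 mM TEA pH 7.6, 5 mM MgCl2, 0.01% Tween-20; 45 min RT; Kinase-GloPlus, 10 min; end-point luminescence. Enzyme-free wells as negative controls.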
Sequence of phosphoglycerate mutase (Leishmania major) (Q4Q090 1-553): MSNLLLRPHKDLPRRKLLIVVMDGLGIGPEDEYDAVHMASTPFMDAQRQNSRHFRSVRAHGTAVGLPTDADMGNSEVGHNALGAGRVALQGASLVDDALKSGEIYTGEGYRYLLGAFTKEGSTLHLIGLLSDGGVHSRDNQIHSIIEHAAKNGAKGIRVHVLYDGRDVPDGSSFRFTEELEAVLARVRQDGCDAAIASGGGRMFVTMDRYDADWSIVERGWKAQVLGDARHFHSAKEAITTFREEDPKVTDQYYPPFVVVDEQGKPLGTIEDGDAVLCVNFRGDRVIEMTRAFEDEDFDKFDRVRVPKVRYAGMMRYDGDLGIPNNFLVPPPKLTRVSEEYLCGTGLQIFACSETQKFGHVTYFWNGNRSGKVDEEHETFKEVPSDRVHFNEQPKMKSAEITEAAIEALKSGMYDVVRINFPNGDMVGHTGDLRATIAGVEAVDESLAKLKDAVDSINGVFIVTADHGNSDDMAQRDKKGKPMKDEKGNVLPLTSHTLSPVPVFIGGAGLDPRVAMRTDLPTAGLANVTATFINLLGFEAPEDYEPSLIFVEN

The target of assay [4] is Ubiquitin carboxyl-terminal hydrolase 1 (Homo sapiens) (UniProt O94782). The experiment in a line: Inhibitors of USP1/UAF1: Pilot qHTS (AID 504865). Note: nearly all actives have a fitted effect of over 35% in size. Note: potency is the fitted concentration of half-maximal effect. The method, boiled down: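 Deubiquitinase activity followed as kinetic rhodamine fluorescence release from 150 nM Ub-Rho. 1 nM USP1/UAF1 with compound, after 15 min room-temperature preincubation, in HEPES pH 7.8 buffer containing TCEP, EDTA, BSA and Tween-20.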
Sequence of Ubiquitin carboxyl-terminal hydrolase 1 (Homo sapiens) (O94782 whole entry, looked up): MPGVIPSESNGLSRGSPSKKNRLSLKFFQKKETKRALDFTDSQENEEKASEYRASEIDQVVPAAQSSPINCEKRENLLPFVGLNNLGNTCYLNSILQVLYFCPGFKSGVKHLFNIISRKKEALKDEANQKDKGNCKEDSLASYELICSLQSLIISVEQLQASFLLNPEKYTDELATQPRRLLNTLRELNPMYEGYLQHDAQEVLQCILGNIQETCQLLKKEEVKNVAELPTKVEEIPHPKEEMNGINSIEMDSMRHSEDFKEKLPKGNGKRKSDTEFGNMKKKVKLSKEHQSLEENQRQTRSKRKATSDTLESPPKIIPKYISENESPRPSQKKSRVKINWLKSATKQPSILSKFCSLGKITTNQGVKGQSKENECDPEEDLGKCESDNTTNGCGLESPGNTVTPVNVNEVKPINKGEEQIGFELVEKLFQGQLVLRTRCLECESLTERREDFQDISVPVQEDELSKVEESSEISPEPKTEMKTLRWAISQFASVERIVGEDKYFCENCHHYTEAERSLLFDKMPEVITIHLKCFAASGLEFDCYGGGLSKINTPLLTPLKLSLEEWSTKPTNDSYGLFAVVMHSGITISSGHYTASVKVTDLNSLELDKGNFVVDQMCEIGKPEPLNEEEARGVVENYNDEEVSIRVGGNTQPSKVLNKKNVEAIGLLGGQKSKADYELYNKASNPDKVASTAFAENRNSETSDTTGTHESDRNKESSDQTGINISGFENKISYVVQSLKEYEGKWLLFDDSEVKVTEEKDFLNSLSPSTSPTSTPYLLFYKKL

The nature of assay [5]: qHTS for Inhibitors of ATXN expression: Validation of Cytotoxic Assay (AID 588349).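 Note: cells exposed to compound for 72 hr.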 The method in brief:
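HEK293, compound dose series, 72 hr / 37 degrees C; viability via CellTiter Glo (intracellular ATP).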

In assay [6] the target is Peptidyl-prolyl cis-trans isomerase NIMA-interacting 1 (Homo sapiens) (UniProt Q13526). The experiment in a line: qHTS Validation Assay to Find Inhibitors of Pin1 (AID 504536; active = well fitted inhibition curve with a large enough effect in the polarisation, with a control signal flat, not every such curve was filed as active; the % refers to the polarisation; note: potency is the fitted concentration of half-maximal effect). The method in brief: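 Fluorescence polarization competition: compounds (titration) displace HiFluor-488-labeled Pin1-1b peptide from Pin1 (0.3 uM final) in pH 7.5 HEPES buffer with DTT, 10 min at room temperature; %Activity normalized to no-enzyme wells, curves fitted.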
Sequence of Peptidyl-prolyl cis-trans isomerase NIMA-interacting 1 (Homo sapiens) (Q13526 whole entry, looked up): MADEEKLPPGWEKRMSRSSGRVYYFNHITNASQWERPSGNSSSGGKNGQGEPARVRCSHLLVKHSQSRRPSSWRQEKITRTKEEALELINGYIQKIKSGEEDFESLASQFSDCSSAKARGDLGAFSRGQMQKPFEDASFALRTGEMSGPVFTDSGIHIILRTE

The nature of assay [7]: qHTS for Inhibitors of ATXN expression: Validation (AID 588378). Note: nearly all actives have a fitted effect of over 75% in size. Note: potency is the fitted concentration of half-maximal effect. The method, boiled down: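 Luciferase luminescence (Bright-Glo) from an ATXN2-FFLuc HEK293 line after 24 h compound exposure at 37 °C, preceded by a CellTiter-Fluor fluorescence viability read. Serial dilutions of a reference ATXN2 inhibitor and a luciferase inhibitor served as controls.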
Assay [8] deals with DNA dC->dU-editing enzyme APOBEC-3G (Homo sapiens) (UniProt Q9HC16). The experiment in a line: qHTS for inhibitors of Vif-A3G interactions: Validation (AID 588379). The method in brief:
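HeLa cells stably expressing Vif and A3G-eYFP, 700 cells/well, incubated overnight at 37 deg C, then exposed to compound overnight at 37 deg C. Inhibition of Vif-mediated degradation read as increased yellow fluorescence (Ex 488/Em 500-530) by laser-scanning cytometry.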

Sequence of Phosphoglycerate kinase, glycosomal (Trypanosoma brucei brucei) (P07378 whole entry, looked up): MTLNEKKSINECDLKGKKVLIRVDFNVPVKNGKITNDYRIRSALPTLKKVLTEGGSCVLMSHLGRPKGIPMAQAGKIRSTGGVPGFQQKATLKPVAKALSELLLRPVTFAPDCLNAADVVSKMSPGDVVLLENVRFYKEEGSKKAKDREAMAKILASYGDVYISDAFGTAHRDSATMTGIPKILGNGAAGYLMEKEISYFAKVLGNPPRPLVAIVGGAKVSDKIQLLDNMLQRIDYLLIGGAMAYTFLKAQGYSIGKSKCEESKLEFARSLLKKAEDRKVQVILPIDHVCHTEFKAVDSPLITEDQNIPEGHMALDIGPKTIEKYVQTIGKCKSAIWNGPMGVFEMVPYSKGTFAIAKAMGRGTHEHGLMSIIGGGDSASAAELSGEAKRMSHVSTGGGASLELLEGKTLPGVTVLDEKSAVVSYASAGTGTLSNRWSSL
Sequence of DNA dC->dU-editing enzyme APOBEC-3G (Homo sapiens) (Q9HC16 whole entry, looked up): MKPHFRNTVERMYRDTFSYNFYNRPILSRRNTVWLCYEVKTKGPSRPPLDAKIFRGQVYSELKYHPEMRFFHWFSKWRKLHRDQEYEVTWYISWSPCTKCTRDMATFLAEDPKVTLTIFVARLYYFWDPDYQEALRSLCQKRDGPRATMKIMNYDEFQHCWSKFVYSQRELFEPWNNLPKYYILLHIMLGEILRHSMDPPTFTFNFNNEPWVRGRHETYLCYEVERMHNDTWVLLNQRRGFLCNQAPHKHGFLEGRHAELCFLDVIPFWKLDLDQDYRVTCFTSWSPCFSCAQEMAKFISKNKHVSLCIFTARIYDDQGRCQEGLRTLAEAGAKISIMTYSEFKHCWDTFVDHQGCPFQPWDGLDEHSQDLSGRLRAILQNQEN

Turning to `CCCCCCCCc1ccc(-c2ccc(C(=O)O)cc2)cc1`, in assay [1], the compound was classed as inactive. For the same compound, the Potency entry in assay [2], in assay [3] and in assay [5] was “inactive” each time. In addition, the Potency in assay [4] was 50.1 µM (active).
Regarding `O=C1/C(=C/c2ccsc2)CC/C1=C\c1cccs1`, in assay [1], the result was inactive. Moreover, the Potency result in assay [6], in assay [2], in assay [4] and in assay [5] was “inactive” throughout.
As to `CCOC(=O)N1CCN(/[N+]([O-])=N/Oc2ccc([N+](=O)[O-])cc2[N+](=O)[O-])CC1`, the outcome in assay [1] was inactive. Moreover, the Potency entry in assay [6], in assay [2], in assay [3] and in assay [7] was “inactive” throughout.
With `Cc1nc2sccn2c(=O)c1CCN1CCC(=C(c2ccccc2)c2ccc(F)cc2)CC1`, the compound was called inactive in assay [1]. The Potency result in assay [6], in assay [2], in assay [3], in assay [7] and in assay [8] was “inactive” each time.
As for `CNC(=O)[C@H]1O[C@@H](n2cnc3c(NCc4cccc(I)c4)ncnc32)[C@H](O)[C@@H]1O`, the compound was called inactive in assay [1]. Moreover, the Potency entry in assay [6], in assay [2], in assay [3], in assay [4], in assay [5] and in assay [7] was “inactive” throughout.
With `Nc1ncnc2c1c(I)cn2[C@@H]1C[C@H](N)[C@@H](O)[C@H]1O`, the compound was classed as inactive in assay [1]. For the same compound, the Potency result in assay [6], in assay [2], in assay [3] and in assay [4] was “inactive” throughout. Moreover, in assay [7], the Potency was 10 µM (active).
For the compound `CCOC(=O)C1=C(C)NC(C)=C(C(=O)OCC)C1c1c(F)c(F)c(F)c(F)c1F`, the compound was called inactive in assay [1]. The Potency result in assay [6], in assay [2], in assay [3] and in assay [5] was “inactive” in each case.
In the case of `CCCC1(C)C(C#N)(C#N)C1(C#N)C#N`, the compound was classed as inactive in assay [1]. Besides, the Potency entry in assay [6] and in assay [2] was “inactive” each time. The Potency in assay [4] is 10 µM (active).
Regarding `OC[C@H]1O[C@@H](n2cnc3c(NC4CCCC4)ncnc32)[C@H](O)[C@@H]1O`, the compound was classed as inactive in assay [1]. Besides, the Potency entry in assay [6], in assay [2], in assay [3], in assay [4], in assay [5] and in assay [7] was “inactive” each time.
For the compound `CC(C)NC[C@@H](O)c1ccc(O)c(O)c1`, the compound was called inactive in assay [1]. In addition, the Potency entry in assay [2], in assay [3] and in assay [4] was “inactive” each time.
As to `COc1cc(SC)ccc1C(=O)N1CCC(Cc2ccccc2)CC1`, the compound was called inactive in assay [1]. Besides, the Potency entry in assay [6], in assay [2], in assay [3] and in assay [5] was “inactive” throughout.
As for `C[N+](C)(C)CCOP(=O)(O)OP(=O)([O-])OC[C@H]1O[C@@H](n2ccc(N)nc2=O)[C@H](O)[C@@H]1O`, the compound was called inactive in assay [1]. Moreover, the Potency result in assay [2], in assay [3], in assay [4], in assay [5] and in assay [7] was “inactive” each time.
As to `CN1C2CC(OC(=O)[C@H](CO)c3ccccc3)CC1C1OC12` (some centres not stated), the compound was called inactive in assay [1]. Also, the Potency entry in assay [6], in assay [2], in assay [3], in assay [5] and in assay [7] was “inactive” each time.
Turning to `O=P(O)(O)C(Cl)(Cl)P(=O)(O)O`, in assay [1], the result was inactive. For the same compound, the Potency in assay [6] was 26.9 µM (active). Moreover, the Potency entry in assay [2], in assay [3], in assay [5] and in assay [7] was “inactive” in each case.
As to `COc1ccccc1N1CCN(CCN(C(=O)c2ccc(I)cc2)c2ccccn2)CC1`, the call in assay [1] was inactive. In addition, the Potency entry in assay [6], in assay [2], in assay [3], in assay [4] and in assay [7] was “inactive” throughout.
Consider `CCC1C(=O)OCC1Cc1cncn1C` (configuration not stated), for which the compound was classed as inactive in assay [1]. In addition, the Potency result in assay [6], in assay [2], in assay [3], in assay [7] and in assay [8] was “inactive” throughout.
Turning to `NCC1OC(O[C@H]2[C@H](O)[C@@H](OC3C(O)C(N)CC(N)C3OC3OC(CO)C(O)C(O)C3N)O[C@@H]2CO)C(N)C(O)C1O` (some centres not stated), the compound was called inactive in assay [1]. In addition, the Potency result in assay [6], in assay [2], in assay [3], in assay [5] and in assay [7] was “inactive” each time.
`Nc1nc(SCc2ccc([N+](=O)[O-])cc2)c2ncn([C@@H]3O[C@H](CO)[C@@H](O)[C@H]3O)c2n1`: the call in assay [1] was inactive. Further, the Potency entry in assay [6], in assay [2], in assay [3], in assay [4], in assay [5] and in assay [7] was “inactive” throughout.
